Results taken from PubChem BioAssay (Tox21).
Results filed as inconclusive are left out. Active and inactive are the calls of the source. The call rests on the fitted dose curve; in most records, active means well fitted curve in the direction sought with a large enough effect in the repeat runs; inconclusive means weak or mixed curves; inactive means no such curve, though single readings can be large; an effect the other way counts as inactive or inconclusive.

Columns and labels:
[1] = qHTS assay for identifying genotoxic compounds that show differential cytotoxicity against isogenic chicken DT40 cell lines with known DNA damage response pathways - wild type cell line (AID 743012); conditions: DT40 wild type chicken cells viability, CellTiter-Glo, 40 h; series mostly up to 68.4 µM; further: nearly all actives have a fitted effect of over 60% in size
How it was run: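 Parental DNA repair-proficient DT40 cells, 300 per well, were pre-incubated ~0.5 h at 37 C/5% CO2, pin-dosed with compounds in DMSO, then incubated 40 h. Viability was read as CellTiter-Glo luminescence after 30 min at room temperature.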

[2] = qHTS assay for identifying genotoxic compounds that show differential cytotoxicity against isogenic chicken DT40 cell lines with known DNA damage response pathways - Rev3 mutant cell line (AID 743014); conditions: chicken DT40 Rev3-/- viability, CellTiter-Glo, 40 h; series mostly up to 68.4 µM; further: nearly all actives have a fitted effect of over 55% in size
Excerpt: National Center for Advancing Translational Sciences [NCATS]
NIH Chemical Genomics Center [NCGC]
U.S. Environmental Protection Agency [EPA]
National Institutes of Environmental Health Sciences [NIEHS]
National Toxicology Program [NTP]
U.S. Food and Drug Administration [FDA]
DNA repair pathways play a critical role in cellular homeostasis by repairing DNA damage induced by endogenous processes and xenobiotics. Isogenic chicken DT40 cell lines deficient in different DNA repair pathways can be used to identify genotoxic compounds and aid in characterizing the nature of the DNA damage induced. Two DNA repair-deficient cell lines with disrupted genes, Rad54/Ku70 or Rev3, were used to screen the Tox21 10K compound library. Possible genotoxicity was based on the presence of a significant increase in cytotoxicity in one or more of the DNA repair-deficient cell lines compared to that observed in the parental DNA repair-proficient cell line. […]
300 DT40 mutant cells in 5 uL/well were dispensed into white, solid-bottom 1536-well plates using a Multidrop Combi (ThermoFisher Scientific, Waltham, MA) dispenser. […] After 5 uL per well of CellTiter-Glo reagent was added into each well of the assay plates, the plates were incubated for 30 min at room temperature and the luminescence intensity of the plates was measured using a ViewLux (PerkinElmer, Shelton, CT) plate reader.

[3] = qHTS assay for identifying genotoxic compounds that show differential cytotoxicity against isogenic chicken DT40 cell lines with known DNA damage response pathways - Rad54/Ku70 mutant cell line (AID 743015); conditions: DT40 Rad54/Ku70 mutant viability, CellTiter-Glo, 40 h; series mostly up to 66.8 µM; further: nearly all actives have a fitted effect of over 60% in size

Measured: Potency
Potency means the concentration at half of the fitted maximal effect.

COC(=O)[C@]12CCC(C)(C)C[C@H]1[C@H]1C(=O)C=C3[C@@]4(C)C=C(C#N)C(=O)C(C)(C)[C@@H]4CC[C@@]3(C)[C@]1(C)CC2
active: [1] 0.596 µM | [2] 0.841 µM | [3] 0.596 µM
